ID4 SMM: ID4 (human) binding; P47928; actives 1.2% (n = 31,000); AID 624137; calls only; small molecule microarray, Flag-ID4 binding, fluorescence F/B; call rule not given here;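 note: a binder raises fluorescence above local background on the spot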
Target sequence (P47928 whole entry, looked up): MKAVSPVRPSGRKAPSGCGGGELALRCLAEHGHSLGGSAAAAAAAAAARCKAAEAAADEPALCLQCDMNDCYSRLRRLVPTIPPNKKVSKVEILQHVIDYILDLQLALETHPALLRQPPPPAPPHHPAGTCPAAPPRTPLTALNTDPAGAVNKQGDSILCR
p53 PUMA act: restores mutant p53 pathway signaling in SW480 cells; actives 1.5% (n = 28,000); activation, % at 9.98 µM; AID 624151; SW480 PUMA-promoter luciferase, p53 mutant reactivation; in the data active = activation above about 52%; inconclusive = no clear call, values can overlap the other calls
* marks the source's active call; other numbers are inactive results; i = inactive; ? = inconclusive; . = not tested or not shown; + = active, no number. Shown are actives, neighbours in structure and some others; about 2.1% of the full set was active somewhere.

SMILES	ID4 SMM	p53 PUMA act
CNC[C@@H]1Oc2c(NC(=O)Nc3ccc(C(F)(F)F)cc3)cccc2C(=O)N([C@@H](C)CO)C[C@@H]1C	i	4
CC(=O)NC(Cc1c[nH]c2cc(Cl)ccc12)C(=O)O (stereo unspecified)	i	-7
COc1ccc(C#Cc2cnc3c(c2)C(=O)N([C@@H](C)CO)C[C@@H](C)[C@H](CN(C)C(=O)c2ccccc2F)O3)cc1	i	-10
O=C(O)c1cccc(CSc2nnc(-c3ccco3)o2)c1	+	-21
C[C@@H]1CN([C@H](C)CO)C(=O)c2cc(-c3cccc(C(=O)N(C)C)c3)cnc2O[C@H]1CN(C)C	+	.
Cc1ccc2c(C(=O)Nc3sc4c(c3C(N)=O)CCCCC4)cc(-c3ccccn3)nc2c1C	+	6
COC(=O)c1sc(NC(=S)Nc2cccc(Cn3cc(Cl)cn3)c2)c(C(=O)OC)c1C	i	5
O=C(COc1ccc2ccccc2c1Br)Nc1cccnc1	i	80*
CC(=O)c1ccc(NC(=O)CSc2n[nH]c(C)n2)cc1	i	7
C[C@@H]1CN([C@H](C)CO)C(=O)c2cc(NS(=O)(=O)c3cn(C)cn3)ccc2O[C@@H]1CN(C)C	i	8
Cc1ccc(NC(=O)CN(c2cccc(F)c2)S(C)(=O)=O)cc1Cl	i	0
COc1ccc(CN(C)C[C@@H]2Oc3ccc(NC(=O)Nc4ccc5c(c4)OCO5)cc3CC(=O)N([C@@H](C)CO)C[C@H]2C)cc1	+	-1
Cc1ccc2nc(-c3ccc(C)c(NC(=O)COc4ccc([N+](=O)[O-])cc4)c3)oc2c1	i	91*
CC(=O)Nc1ccccc1NC(=O)COc1ccc2ccccc2c1Br	i	-10
COc1ccccc1C(=O)Nc1ccc2c(c1)nc(CCNC(C)=O)n2C	i	131*
CC(C)C#Cc1cnc2c(c1)C(=O)N([C@@H](C)CO)C[C@@H](C)[C@H](CN(C)C(=O)C1CCC1)O2	i	-4
Cc1c(C(=O)C2C(=O)C(=O)N(Cc3cccnc3)C2c2ccccn2)cnn1-c1ccccc1 (stereo unspecified)	+	-37
C[C@@H]1CN([C@H](C)CO)C(=O)c2cccc(NC(=O)C3CCOCC3)c2O[C@@H]1CN(C)C(=O)Nc1ccc(C(F)(F)F)cc1	i	-1
CCOc1ccc(NC(=O)C2CC=CCC2C(=O)O)cc1 (stereo unspecified)	i	2
CN(C)c1c(F)cc(C(=O)NC(=O)NC2=NCCS2)cc1F	i	61*
C[C@H](CO)N1C[C@H](C)[C@H](CN(C)C(=O)Nc2cccc3ccccc23)Oc2ccc(NC(=O)NC3CCCCC3)cc2C1=O	i	-5
Cc1ccccc1OCC(=O)Nc1cccc(NC(=O)C(C)C)c1	i	62*
CN1CCN(C(=O)C[C@@H]2CC[C@H](NC(=O)Nc3ccccc3F)[C@@H](CO)O2)CC1	i	.
Cc1ccc(-c2cnc3c(c2)C(=O)N([C@@H](C)CO)C[C@H](C)[C@@H](CN(C)C)O3)cc1	i	.
O=C(CSc1nnc(-c2ccco2)o1)Nc1cccc(Cl)c1	i	8
SMILES	ID4 SMM	p53 PUMA act
O=C(NCc1ccc(F)cc1)[C@H]1C[C@H]2C(=O)NCC(=O)N2[C@H]1c1cccc(OCCO)c1	i	.
O=C(COc1ccccc1)Nc1cccc(-c2nc3c(ccc4ccccc43)o2)c1	i	-1
Cc1ccc(NC(=O)C(C)NS(=O)(=O)c2ccc(Cl)cc2)cc1Cl (stereo unspecified)	i	-1
Cc1ccc(-c2noc(CSc3nc(C)cc(C)n3)n2)cc1	i	63*
CCCC#Cc1cnc2c(c1)C(=O)N([C@@H](C)CO)C[C@@H](C)[C@H](CN(C)C(=O)c1ccc3c(c1)OCO3)O2	.	2
COc1ccc(NC(=S)NCc2cccnc2)cc1OC	i	8
COc1ccc(-c2cc(=O)[nH]c(SCC(=O)Nc3cccc(Cl)c3C)n2)cc1	i	5
Cc1ccccc1CN(C)C[C@@H]1OCc2cnnn2CCCC(=O)N([C@@H](C)CO)C[C@@H]1C	i	.
O=C(NC1CCN(Cc2ccccc2)CC1)c1ccc(NS(=O)(=O)c2cccs2)cc1	+	-19
O=C(Nc1ccc(Cl)cc1Cl)NC(Cc1ccc(O)cc1)C(=O)O (stereo unspecified)	+	0
COc1ccc(NC(=O)COc2cc(C)cc(C)c2C)c([N+](=O)[O-])c1	i	-7
Cn1c(NCCCN)nc2c1c(=O)n(Cc1ccccc1Cl)c(=O)n2C	+	-12
CC(=O)c1ccc(N2CCOCC2)cc1O	i	.
Cc1ccccc1OCC(=O)Nc1cccc(-c2nc3ccccc3s2)c1	i	79*
Cc1sc(NC(=S)NC(=O)c2ccco2)c(C(N)=O)c1C	i	59*
COc1ccc(NC(=O)Nc2cccc3c2O[C@@H](CN(C)Cc2ccc(C(=O)O)cc2)[C@H](C)CN([C@@H](C)CO)C3=O)cc1	i	15
O=[N+]([O-])c1ccccc1CN1CCN(CCO)CC1	+	3
Cc1ccccc1OCC(=O)Nc1cccc(Oc2ccc3c(c2)C(=O)NC3=O)c1	i	8
CNC[C@@H]1Oc2ccc(NC(=O)Cc3cn(C)c4ccccc34)cc2CC(=O)N([C@@H](C)CO)C[C@H]1C	+	-4
CC(C)N(Cc1nc(-c2ccccc2)no1)S(=O)(=O)c1ccc(Br)cc1	i	17
O=C(COc1cccc2ccccc12)Nc1cccnc1	i	3
COc1ccc(NC(=O)CN2CCN(S(=O)(=O)c3ccccc3)CC2)cc1	i	5
N#Cc1c(NC(=O)Cn2c(=O)oc3ccccc32)sc2c1CCC2	i	-6
COc1ccc(NC(=O)COc2ccccc2)c([N+](=O)[O-])c1	i	72*
COc1ccccc1OCC(=O)Nc1ccc(-c2nc3ccc(C)cc3[nH]2)cc1	i	1
SMILES	ID4 SMM	p53 PUMA act
C[C@H](CO)N1C[C@H](C)[C@@H](CN(C)C)Oc2ccc(NC(=O)Nc3ccc4c(c3)OCO4)cc2C1=O	i	4
O=c1c2ccccc2nc(CSc2nc(C3CC3)nc3ccccc23)n1-c1ccccc1	i	-16
COc1ccccc1CN1C(=O)c2ccccc2[C@@H](C(=O)NCc2ccccc2)[C@@H]1c1ccc(CO)cc1	i	.
C[C@@H]1CN([C@@H](C)CO)C(=O)Cc2cc(NS(=O)(=O)c3ccc(F)cc3)ccc2O[C@H]1CN(C)S(=O)(=O)c1ccc(Cl)cc1	.	-3
C=CCSc1n[nH]c(-c2ccc(C(F)(F)F)cc2)n1	i	111*
Cc1ccc2[nH]c(=S)n(C3CC4C=CC3C4)c(=O)c2c1 (stereo unspecified)	i	9
O=C(C[C@H]1C[C@@H]2c3cc(NC(=O)C4CCOCC4)ccc3O[C@@H]2[C@@H](CO)O1)NCc1cccnc1	.	5
CC(C)C[C@@H]1NC(=O)[C@H]2C[C@@H](C(=O)NCCCCCNC(=O)CS)[C@@H](c3cccc(OCCO)c3)N2C1=O	i	.
O=C(C[C@H]1CC[C@H](NS(=O)(=O)c2ccccc2)[C@@H](CO)O1)NCCN1CCCCC1	i	.
COc1ccc(S(=O)(=O)N(CC(=O)N2CCOCC2)C2CCCCC2)cc1OC	i	-16
COC(=O)c1ccccc1NC(=O)CSc1nc2cc(Cl)ccc2s1	i	-7
C[C@H]1CN([C@@H](C)CO)C(=O)c2cccc(NC(=O)c3cnccn3)c2O[C@@H]1CN(C)C(=O)Nc1ccccc1	+	0

Screening results (PubChem BioAssay)
